HEK293 tox – cytotoxic compounds in HEK 293 cells. Potency, µM (titrated, usually from 115 µM), hits mostly inhibitors. 6.6% of 94,000 active. HEK 293 viability, ATP luminescence (CellTiter-Glo), 48-72 h; further: nearly all actives have a fitted effect of over 60% in size
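HEK 293 cells at 250 cells/well were exposed to compounds by pintool transfer for 48 or 72 hr at 37 degree Celsius, 5% CO2. Viability was read as ATP-coupled luminescence with CellTiter-Glo after 10 min at room temperature.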
NIH3T3 tox – cytotoxic compounds in NIH 3T3 cells | NIH 3T3 viability, CellTiter-Glo ATP luminescence, 48-72 h | Potency, µM (doses to about 96.7 µM), actives largely listed as inhibitors | 4.3% of 94,000 active | AID 1345082; further: nearly all actives have a fitted effect of over 55% in size
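First NIH 3T3 cells are plated at 400 cells/well; next compound is pinned in; then plates incubate 48 or 72 hr at 37 °C; finally CellTiter-Glo is added and luminescence read after 10 min.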
hNpr1 antagonist – human Npr1 receptor antagonism | P16066 | HEK293 hNpr1 GloSensor cGMP, ANP-stimulated luminescence | Potency, µM (series often up to 46.3 µM), most hits filed as inhibitors | 1.6% of 76,000 active | AID 1347048; calls by dose curve; further: nearly all actives have a fitted effect of over 60% in size
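HEK293 cells stably expressing human Npr1 and cGMP GloSensor pGS-40F, loaded 2 h with 2% GloSensor reagent, given compound 30 min at room temperature. Luminescence read before and 20 min after 0.1 nM hNppA.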
Luciferase inh – blocks purified firefly luciferase enzyme activity; AID 1347043; purified P. pyralis luciferase, luminescence, biochemical; P08659; Potency, µM (doses to about 115 µM), actives largely listed as inhibitors; 2.5% of 76,000 active; further: nearly all actives have a fitted effect of over 65% in size
Target sequence (P08659 whole entry, looked up): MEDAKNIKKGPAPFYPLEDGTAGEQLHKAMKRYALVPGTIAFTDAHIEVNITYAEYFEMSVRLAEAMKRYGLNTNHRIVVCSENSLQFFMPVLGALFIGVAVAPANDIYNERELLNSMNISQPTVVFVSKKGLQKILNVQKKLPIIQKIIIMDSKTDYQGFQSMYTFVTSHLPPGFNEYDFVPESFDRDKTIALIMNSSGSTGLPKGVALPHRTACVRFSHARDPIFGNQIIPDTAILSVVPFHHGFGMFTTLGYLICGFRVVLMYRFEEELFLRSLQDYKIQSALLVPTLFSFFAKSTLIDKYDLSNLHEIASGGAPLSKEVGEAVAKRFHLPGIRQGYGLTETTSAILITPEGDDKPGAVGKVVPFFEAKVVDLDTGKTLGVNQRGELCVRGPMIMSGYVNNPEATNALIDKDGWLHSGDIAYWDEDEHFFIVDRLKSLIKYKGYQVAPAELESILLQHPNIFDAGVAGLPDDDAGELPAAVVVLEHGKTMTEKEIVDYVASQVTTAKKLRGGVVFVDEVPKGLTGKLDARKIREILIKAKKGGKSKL
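Purified P. pyralis luciferase (10nM final) in 50mM Tris acetate pH 7.5, 10mM Mg acetate, 0.01% Tween-20, 0.05% BSA with 10uM D-luciferin and 10uM ATP. Compounds titrated qHTS. Luminescence imaged on CCD.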
NPR1 antag cnf – confirmation of human Npr1 natriuretic peptide receptor antagonists | shares compounds with hNpr1 antagonist | HEK293 hNpr1 cGMP GloSensor luminescence, ANP-stimulated | Potency, µM (doses to about 57.6 µM), actives largely listed as inhibitors | 76% of 1,400 active | AID 1347044; calls by dose curve; further: nearly all actives have a fitted effect of over 70% in size
NPR2 antag – antagonizes human Npr2, subtype selectivity check; Potency, µM (highest dose often 57.6 µM), usual class: inhibitors; HEK293 hNpr2 GloSensor cGMP luminescence, CNP-stimulated; 67% of 1,400 active; shares compounds with hNpr1 antagonist; calls by dose curve; further: nearly all actives have a fitted effect of over 70% in size
FLuc inh counter – FLuc enzyme inhibition, Npr1 counter-screen | AID 1347047 | 0.7% of 1,400 active | purified FLuc enzyme, luminescence, Km substrate | Potency, µM (series often up to 57.6 µM), hits mostly inhibitors | shares compounds with hNpr1 antagonist
GloSensor ctrl – control cell line activity, Npr1 antagonist counter-screen | shares compounds with hNpr1 antagonist | HEK293 GloSensor cGMP, SNP-stimulated, luminescence | Potency, µM (doses to about 57.6 µM), most hits filed as inhibitors | 69% of 1,400 active; calls by dose curve; further: nearly all actives have a fitted effect of over 70% in size
Of the large screens only hits and unclear results are named; the others gave an inactive call (follow-up assays come after a bar, where shown). A selection: hits, their analogues and other compounds. The true share with any hit is near 11%. Unless noted, the call rests on the fitted dose curve; in most records, active means well fitted curve in the direction sought with a large enough effect; inconclusive means small, poorly fitted or top-dose-only effect, or another doubt; inactive means no such curve, though single readings can be large; an effect the other way counts as inactive or inconclusive.

CC(=O)N1CCCN(c2ncnc3c2CN(C2CCC2)C(=O)CN3C)CC1	none (no result: hNpr1 antagonist, Luciferase inh)
COc1ccccc1C(CC(=O)NCC(C)C)c1cn(C)c2ccccc12 (centres undefined)	HEK293 tox inconclusive, hNpr1 antagonist inconclusive | NPR1 antag cnf inconclusive | NPR2 antag inconclusive | FLuc inh counter inactive | GloSensor ctrl inactive
O=C(Cc1c[nH]c2ncc(-c3ccccc3C(F)(F)F)cc12)NCc1cccnc1	HEK293 tox inconclusive, NIH3T3 tox inconclusive, hNpr1 antagonist 7.9µM | NPR1 antag cnf 16µM | NPR2 antag 20µM | FLuc inh counter inactive | GloSensor ctrl 16µM
Cc1c(C(C)NC(=O)c2cc(=O)[nH]c(=O)[nH]2)cnn1-c1cccc2ccccc12 (centres undefined)	HEK293 tox inconclusive
O=C1Nc2ccccc2OCC12CCN(Cc1ccc(C(F)(F)F)cc1)CC2	HEK293 tox inconclusive, hNpr1 antagonist 11.2µM | NPR1 antag cnf 24.3µM | NPR2 antag 24.3µM | FLuc inh counter inactive | GloSensor ctrl 24.3µM
CCc1nc2c(c(-c3ccc(O)cc3)n1)CN(C(=O)c1ccc(C(F)(F)F)cc1)CC2	none (no result: hNpr1 antagonist, Luciferase inh)
O=C(c1ccc2oc(-c3ccncc3Cl)nc2c1)N1CCOCC1	none (no result: hNpr1 antagonist, Luciferase inh)
COc1ccc(CNC(=O)c2cc(-c3ccc(C(F)(F)F)cc3)nc3c2cnn3C)cc1	NIH3T3 tox inconclusive (no result: hNpr1 antagonist, Luciferase inh)
COc1ccc(N2CCN(c3nc(C(=O)NCc4ccc(C)cc4)cs3)CC2)cc1	HEK293 tox 28µM, hNpr1 antagonist 4.5µM | NPR1 antag cnf 7.7µM | NPR2 antag 11µM | FLuc inh counter inactive | GloSensor ctrl 8.6µM
Cc1ccc(Cn2c(C3CCN(C(=O)c4ccc(C)c(C)c4)CC3)n[nH]c2=O)cc1	HEK293 tox inconclusive, NIH3T3 tox inconclusive
CC(C)OC(=O)N1CCC(COc2ccc3c(cnn3CC[S+](C)(=O)[O-])c2)CC1	HEK293 tox inconclusive, NIH3T3 tox inconclusive, hNpr1 antagonist 16µM | NPR1 antag cnf 16µM | NPR2 antag 22µM | FLuc inh counter inactive | GloSensor ctrl 14µM
O=C(NCc1ccccc1)c1nc2c(o1)CCN(Cc1ccc(F)c(Cl)c1)CC2	HEK293 tox inconclusive, NIH3T3 tox 45µM, hNpr1 antagonist 22µM | NPR1 antag cnf 28µM | NPR2 antag 28µM | FLuc inh counter inactive | GloSensor ctrl 20µM
Cn1ncc2c(C(=O)NCc3cccc(C(F)(F)F)c3)cc(-c3cccc(C(F)(F)F)c3)nc21	none (no result: hNpr1 antagonist, Luciferase inh)
CC1=NS(=O)(=O)N(C)C=C1C(=O)OCc1nc(-c2cccc(Cl)c2)no1	HEK293 tox inconclusive, hNpr1 antagonist 14µM | NPR1 antag cnf 22µM | NPR2 antag inconclusive | FLuc inh counter inactive | GloSensor ctrl inconclusive
c1ccc(CCCN[C@H]2CO[C@H]3[C@@H]2OC[C@@H]3n2cc(-c3ccccc3)nn2)cc1	HEK293 tox inconclusive, NIH3T3 tox inconclusive, hNpr1 antagonist 10µM | NPR1 antag cnf 15.7µM | NPR2 antag 19.8µM | FLuc inh counter inactive | GloSensor ctrl 15.7µM
CN(Cc1cc(C[C@@H]2C[C@H](NC(=O)COc3ccccc3)C2(C)C)no1)c1ccccc1	HEK293 tox inconclusive, NIH3T3 tox inconclusive, hNpr1 antagonist inconclusive
O=C(Nc1ccc(Cl)cc1Cl)c1c[nH]c2cccnc12	HEK293 tox inconclusive, NIH3T3 tox inconclusive (no result: hNpr1 antagonist, Luciferase inh) | NPR1 antag cnf 21µM | NPR2 antag 14µM | FLuc inh counter 0.96µM | GloSensor ctrl inconclusive

Assay outcomes (PubChem)
